# Reference: publication PMC7819943, “Rice protein-binding microarrays: a tool to detect cis-acting elements near promoter regions in rice”
# Over roughly 35,000 sequences, “fluorescence intensity (a.u.)” has its median near 10,000; the highest 2% begin near 52,000. Only a selection was taken, and the highest values are over-represented in it overall.
# Molecular target: T1, OsWOX13 (Oryza sativa, UniProt Q5QMM3 1-267)
# T1 sequence: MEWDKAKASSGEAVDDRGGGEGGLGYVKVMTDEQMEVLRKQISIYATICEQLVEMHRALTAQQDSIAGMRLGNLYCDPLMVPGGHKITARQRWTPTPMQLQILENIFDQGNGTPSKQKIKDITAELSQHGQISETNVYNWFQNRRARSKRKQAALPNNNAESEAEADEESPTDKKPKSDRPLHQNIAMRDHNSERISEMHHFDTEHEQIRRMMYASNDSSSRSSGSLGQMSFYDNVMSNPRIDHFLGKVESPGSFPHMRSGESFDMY
# Experiment: protein-binding microarray (RPBM); PBS, 2% BSA, 51.3 ng/ul salmon testes DNA, 50 uM zinc acetate, 200 nM TF, 25 C, 1 h; high values mean tight binding
# Conditions: protein: recombinant; tags: N-terminal polyhistidine and DsRed monomer fusion (pET32a); label: CyDye5-dUTP incorporated in the synthesized complementary strand; 3' TTTTT single-stranded linker to array surface; dsDNA, one strand shown
# Outline: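 For the binding signal, per-feature fluorescence intensity was read in arbitrary units on an Axon 4000B scanner. Before scanning, a 2% BSA-blocked custom Agilent array made double-stranded with Cy5-dUTP was washed after 1 h at 25 °C with 200 nM protein and 50 µM zinc acetate. The proteins were Ni–NTA-purified transcription factors with N-terminal polyhistidine and DsRed fusions, expressed in E. coli BL21-CodonPlus.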
row,Sequence,binding signal
1,ATAGCTAATTTTCGGTATGTTACACCATCCATCTGCCATGCGGAGTCACCTAGTGCAG,5050 fluorescence intensity (a.u.)
2,GAGCAGCAGCTTAATTGGATCATCGAATCTCGCACCGCCACGGAGTCACCTAGTGCAG,4860 fluorescence intensity (a.u.)
3,TTCGGATTGATTGTTGAGACAAATCTCGTAGAACACGGAACGGAGTCACCTAGTGCAG,62900 fluorescence intensity (a.u.)
4,ACGTGATACATCTTGTTCTAGATTTGTTTAATTTAAGCCACGGAGTCACCTAGTGCAG,3240 fluorescence intensity (a.u.)
5,TGGAGTGGTGATTTGCTCTCTCTTGAGTGTTGATTAGTGGCGGAGTCACCTAGTGCAG,9250 fluorescence intensity (a.u.)
6,CAGATGTGACTGGTATATATTGAAAGGTGCGAGGCACTGGCGGAGTCACCTAGTGCAG,9620 fluorescence intensity (a.u.)
7,ACAAATTGCCAACTCATGAAAGTGATCGATGATGGGCTTACGGAGTCACCTAGTGCAG,15700 fluorescence intensity (a.u.)
8,CCTTAATTACATTGTATATAGTGATGTATGATTTATTTTACGGAGTCACCTAGTGCAG,14700 fluorescence intensity (a.u.)
9,AAGTTTGATTGAAATTGGAACGATGTGACGGAAAAGTTGACGGAGTCACCTAGTGCAG,35100 fluorescence intensity (a.u.)
10,TTTGAGTGATTGACAGGAAACAAATCCACCACTATCTGTTCGGAGTCACCTAGTGCAG,62400 fluorescence intensity (a.u.)
11,CATCCAATCAGTTTAGACAAGGTAAAGTCTCATTTTCACACGGAGTCACCTAGTGCAG,17800 fluorescence intensity (a.u.)
12,CTGTAATCTTGCTGATTGAATTCTATTTTGATGTGCAGAGCGGAGTCACCTAGTGCAG,44800 fluorescence intensity (a.u.)
13,TATTAAACGAATTATCACAAAATTATAGATTTATCATGTTCGGAGTCACCTAGTGCAG,3760 fluorescence intensity (a.u.)
14,AATAATCATACTAATTATATAAGTATATACTAAATATTATCGGAGTCACCTAGTGCAG,7370 fluorescence intensity (a.u.)
15,TTTTCTTGATTAATTAAATATAAATTTGCATTTCATTTCACGGAGTCACCTAGTGCAG,16900 fluorescence intensity (a.u.)
16,CATGTCTCAATAAATTGATCGTTGGCAAAATCGGTTAGTCCGGAGTCACCTAGTGCAG,4980 fluorescence intensity (a.u.)
17,GCCAAATTGACAGAGTTACCTCGCTATATAAGGCTGCCCACGGAGTCACCTAGTGCAG,57600 fluorescence intensity (a.u.)
18,TTACATGATTATGTTAATTACTACACAATTATAGGGCCTACGGAGTCACCTAGTGCAG,42500 fluorescence intensity (a.u.)
19,AGATTACATGATTGGAAATCTTTCACATATTTGTTTCAGGCGGAGTCACCTAGTGCAG,51800 fluorescence intensity (a.u.)
20,TTCACTAATCAATCAACTTAATTTGCTCTGTCAATGTGCACGGAGTCACCTAGTGCAG,61700 fluorescence intensity (a.u.)
21,AAAATAAACAAATCTATCCACTAACAATTTGACATGATATCGGAGTCACCTAGTGCAG,7240 fluorescence intensity (a.u.)
22,TATAATTGATTATTTTAATTTCTTTTGCTATTAATAGTCACGGAGTCACCTAGTGCAG,64700 fluorescence intensity (a.u.)

row,Sequence,binding signal
1,ATCGGCATGTTCACCAGCTCTGATTGGTAGTACGATTTTACGGAGTCACCTAGTGCAG,5140 fluorescence intensity (a.u.)
2,GAAATTGATTTATCCAGGGAAACTGTCGTGACAAATTTCGCGGAGTCACCTAGTGCAG,49300 fluorescence intensity (a.u.)
3,ATCGGAGACTGACTGAGTGAAGGTTGGTTGGTTCACACTTCGGAGTCACCTAGTGCAG,4540 fluorescence intensity (a.u.)
4,CAAAATTTGAAGTTTGATTGAAATTGGTACGATGTGATGGCGGAGTCACCTAGTGCAG,62400 fluorescence intensity (a.u.)
5,ATTTGTCTAGTACTCCTAATTGGTACATCGACGATCTGCGCGGAGTCACCTAGTGCAG,6670 fluorescence intensity (a.u.)
6,CATTTGCTAATGACGGATTAATTAGGGTTTATAAATTCGTCGGAGTCACCTAGTGCAG,24400 fluorescence intensity (a.u.)
7,TATTGATTTAATGAAACTAATTTGGTATTATAAATATTACCGGAGTCACCTAGTGCAG,32200 fluorescence intensity (a.u.)
8,TTTATAATAGTTAATATTTAATTGATCATTTGCTAATGAGCGGAGTCACCTAGTGCAG,24900 fluorescence intensity (a.u.)
9,GTCCAGGCTTAATTCAATCATTATATGTACATATCTTTGTCGGAGTCACCTAGTGCAG,6860 fluorescence intensity (a.u.)
10,TTAATTATTGTGAGTAATAGATTAACGACACACGTGTTGACGGAGTCACCTAGTGCAG,23300 fluorescence intensity (a.u.)
11,ATCCCTAATACGATTTACATGATTAGAGGAGAGACAATTTCGGAGTCACCTAGTGCAG,4470 fluorescence intensity (a.u.)
12,GGAGAGCAATCAAGCGAAATTGACACGTGTCACGGCAGTGCGGAGTCACCTAGTGCAG,30300 fluorescence intensity (a.u.)
13,CGTAATTGCATCTCTATTTTCATCTCTACTTCATTTCTCTCGGAGTCACCTAGTGCAG,37900 fluorescence intensity (a.u.)
14,AATGAATTTAGATAGATATATATATCTAGATTCATTAGCACGGAGTCACCTAGTGCAG,7940 fluorescence intensity (a.u.)
15,AAGAATTGATAGATGAAACGTGATTAGATACTAACTATACCGGAGTCACCTAGTGCAG,41200 fluorescence intensity (a.u.)
16,TGATGAAGATGATGAGCATGTGATTGAGCTGTCTGATTGCCGGAGTCACCTAGTGCAG,33800 fluorescence intensity (a.u.)
17,CGTTTTGTTAAATTAAAATAAATTAACAAGCCCAATTGCACGGAGTCACCTAGTGCAG,22300 fluorescence intensity (a.u.)
18,TCTGATTGGTACATGCTCACCTGGTTGGCTGGTTCTTCAGCGGAGTCACCTAGTGCAG,53800 fluorescence intensity (a.u.)
19,AAGTTTGATTAAAATTGGAACGATGTGATGGAAAAGTTAGCGGAGTCACCTAGTGCAG,17300 fluorescence intensity (a.u.)
20,GATTAATTAATTAATCTCAATGATGGTAAATACATTCCCACGGAGTCACCTAGTGCAG,63100 fluorescence intensity (a.u.)
21,TGCCACACAAATTTTGCAAAATTTGTGATATGCCACCTGACGGAGTCACCTAGTGCAG,6080 fluorescence intensity (a.u.)
